# From PubChem BioAssay (NCI)
# Compounds without any hit were thinned out: in the full panel of roughly 83,000, 20% have a hit.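 Negative percent growth values reflect cell death: -40 means 40% of the cells present at the start died, and -100 means all died.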 Values without a mark were called inactive. Activity calls are given as the source filed them. Rule for the calls: active = growth percent below 10; inactive = the rest.
# Tested on: KM12 colon
# Test: NCI-60 one-dose screen, 48 h (100 = growth as untreated, 0 = no growth, -100 = all killed)
# Settings: 10 µM unless noted
row,Structure (SMILES),growth
1,Clc1cnc(Nc2ccc(OCCN3CCCC3)cc2)nc1NCc1ccco1,4.56% (active)
2,COc1ccc(Oc2nc(Nc3ccc(N4CCCCC4)nc3)ncc2NC(=O)c2cc(OC)cc(OC)c2)cc1,20.2%
3,CCCn1nc(-c2ccccc2)c2c(-c3ccccc3)onc2c1=O,60%
4,COc1ccc(/C(C)=C(\c2ccc(Cl)cc2)c2ccc(OCCCN(C)C)cc2)cc1F,29.2%
5,CCN(CC)N=Nc1nn(C(=O)Nc2ccc(Cc3ccccc3)cc2)c2ccc(Cl)cc12,56.6%
6,C=C1C(=O)O[C@H]2[C@H]1CC/C(COC(=O)NCc1ccc(Cn3c(=O)sn(CCCCl)c3=O)cc1)=C\CC[C@@]1(C)O[C@@H]21,77.7%
7,NC(=S)N/N=C/C(=O)O,99.4%
8,C=C(C)[C@@H]1CC[C@]2(CNCCO)CC[C@]3(C)[C@H](CC[C@@H]4[C@@]5(C)CCC(N)[C@@](C)(CO)[C@@H]5CC[C@]43C)[C@@H]12 (stereo partly specified),-2.9% (active)
9,Clc1ccc2c(NCCCN3CCN(c4nc(-n5ccnc5)nc5ccccc45)CC3)ccnc2c1,87.8%
10,O=C1C(Cl)C(c2ccccc2Cl)N1n1cnnc1 (stereo unspecified),96.9%
11,COC(=O)c1ccc(CSc2nnc(-c3ccncc3)o2)cc1,109%
12,C#CC[C@H](N)C(=O)O,105% [20 µM]
13,CN1CCN(C(=O)[C@]23CCC(C)(C)C[C@@H]2C2=CC[C@@H]4[C@@]5(C)Cc6c([nH]c7ccccc67)C(C)(C)[C@@H]5CC[C@@]4(C)[C@]2(C)CC3)CC1,76.3%
14,Cc1cc(N2CCCCC2)nc(N(CCNc2ccnc3cc(Cl)ccc23)Cc2ccccn2)n1,55.2%
15,CCN(CC)c1ccc(Nc2ccc(CC(=O)c3ccccc3)cc2)cc1,74.9%
16,COc1ccc(/C=C2\C=C(c3ccccc3)N(CCc3ccccc3)C2=O)cc1OC,64%
17,CCn1nc(C#Cc2c(C)ccc3c(Nc4ccc(Cl)cc4)nccc23)c2c(N)ncnc21,14.2%
18,Cc1ccc(S(=O)(=O)Nc2sccc2-c2nc(-c3ccccc3)no2)cc1,90.1%

row,Structure (SMILES),growth
1,CCCCCOC(=O)c1cccc(NC(=O)CN(CC)CC)c1,104%
2,COc1cc2oc(-c3cccc(C(=O)Nc4ccc(C#N)cc4)c3)cc(=O)c2c(O)c1OC,38.9%
3,COc1ccc(-n2ncn(CCCCCCn3cnn(-c4ccc(OC)cc4)c3=O)c2=O)cc1,97%
4,COc1ccc(C2CC(c3ccccc3)=NN2c2nc(C)c(C(C)=O)s2)cc1 (stereo unspecified),102%
5,CC(C)(C)CC(C)(C)Nc1c(-c2ccc(-c3ccccc3)cc2)nc2cnccn12,79.9%
6,N#Cc1cccc(-c2nc3ccccn3c2NCCN2CCOCC2)c1,88.6%
7,C=C1C(=O)O[C@H]2[C@H]1CC/C(COC(=O)/C=C/C(=O)NCc1ccc(Cn3c(=O)sn(-c4ccccc4)c3=O)cc1)=C\CC[C@@]1(C)O[C@@H]21,49.1%
8,CCC(C)NCc1ccccc1 (stereo unspecified),100%
9,CC(C)n1nc(C#Cc2cccc3cc(-c4cccc(C(F)(F)F)c4)ncc23)c2c(N)ncnc21,60.9%
10,CCNCCNc1cc(-c2ccc(C#N)cc2)c(C#N)c2nc3ccccc3n12,29%
11,CC[C@@H](C[C@H](CCO)c1ccccc1)c1cc2ccccc2o1,88.7%
12,CCN(CCO)CC(=O)c1cc(Cl)cc(Cl)c1Cl,102%
13,C=C1C(=O)O[C@H]2[C@H]1CC/C(Cn1cc(CNCCc3c[nH]c4ccc(Cl)cc34)nn1)=C\CC[C@@]1(C)O[C@@H]21,82.9%
14,C=C1c2c(C)nn(-c3ccc(N)cc3)c2N(C)C23CC1C1(C)c4c(C)nn(-c5ccc(N)cc5)c4N(C)C(C)(CC12)C3 (stereo unspecified),68.3%
15,COc1ccc(Nc2ncc(Br)c(NCCCNC(=O)C3CCC3)n2)cc1,15.2%
16,CC(C)n1nc(C#Cc2cccc(NC(=O)c3cccc(C(F)(F)F)c3)c2)c2c(N)ncnc21,3.28% (active)
17,COC(=O)c1ccc2oc(NC(=O)c3ccc(N4CCOCC4)c([N+](=O)[O-])c3)nc2c1,102%
18,COc1cc2oc(-c3cccc(C(=O)Nc4ccc(C)cc4)c3)cc(=O)c2c(OC)c1OC,33%
